# Results reported in PubChem BioAssay (NCI).
# This is part of a sample that, as a whole, favours compounds with a hit. Of some 83,000 tested, about 20% had one in any assay.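 Interpretation: 100, growth as untreated; towards 0, rising growth inhibition; 0, no net growth; 0 to -100, cell death. Compounds scoring below 10 were considered active.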 Values without a mark were called inactive. Calls of active or inactive are those of the source.
# How the values were obtained:
# Assay in all cases: NCI-60 one-dose screen, 48 h (100 = growth as untreated, 0 = no growth, -100 = all killed)
# Settings in all cases: 10 µM unless noted
# [1] = system: NCI-H23 lung
# [2] = system: NCI-H226 lung
# [3] = system: NCI-H322M lung
# [4] = system: HOP-62 NSCLC
# [5] = system: NCI-H460 lung
# [6] = system: HOP-92 NSCLC
# [7] = system: NCI-H522 lung
# [8] = system: A549/ATCC NSCLC
# [9] = system: 786-0 renal
# [10] = system: COLO 205 colon
Compound,growth [1],growth [2],growth [3],growth [4],growth [5],growth [6],growth [7],growth [8],growth [9],growth [10]
O=C(CSc1nc2ccc([N+](=O)[O-])cc2[nH]1)Nc1cccc(Cl)c1,-2.48% (active),12.9%,62.4%,35%,25.3%,-27.9% (active),4.64% (active),28.9%,28.6%,26.4%
Cc1ccc(S(=O)(=O)Oc2ccc(Br)cc2Br)cc1,88%,85.5%,91.2%,76.6%,97.2%,82.3%,82.1%,64%,86.6%,63.9%
CCOc1ccc2sc(NS(=O)(=O)c3ccc(N)cc3)nc2c1,104%,94.7%,109%,100%,104%,94%,115%,112%,115%,103%
Cc1ccc(S(=O)(=O)n2cc(C(=O)C(=O)N3CCCCC3)c3ccccc32)cc1,55.1%,87.5%,92.9%,80.3%,91.9%,-0.0596% (active),70.2%,120%,88.7%,109%
CCN(CCNc1ccc(C)c2sc3cc(Cl)ccc3c(=O)c12)CC(C)O (stereo not given),92.9%,134%,95.9%,76%,3.16% (active),29.8%,28.3%,34.7%,41.9%,-34% (active)
O=S(=O)(NCCCNc1nccc(-c2c(-c3cccc(F)c3)nc3occn23)n1)c1cccc2ccccc12,63.9%,36.3%,64.6%,74.4%,18.7%,63.9%,51.1%,33.5%,46.5%,-18.1% (active)
O=C(NCCCNC(=O)OCc1ccc2c(Br)cc(Br)c(O)c2n1)OCc1ccc2c(Br)cc(Br)c(O)c2n1,-46.3% (active),2.3% (active),32.7%,-19.1% (active),4.8% (active),-80.3% (active),-60.9% (active),6.61% (active),-58.9% (active),-76.8% (active)
Cc1nc(Cl)c2c(n1)N(C)c1ccc(Cl)cc1C(C)C2 (stereo not given),92.5%,87.7%,97.1%,90.4%,92.3%,66%,77.8%,84.6%,90%,97.3%
Cc1ccc(-c2cc(O)c(-c3ccc(C)cc3C)cc2O)c(C)c1,76.7%,62.9%,106%,74%,23.6%,67.7%,59.2%,51.9%,60%,91.1%
CCn1cc(-c2ccnc(NCCNS(=O)(=O)c3cccc4ccccc34)c2)c(-c2cccc(O)c2)n1,100%,94.2%,98.9%,113%,102%,79.8%,105%,103%,92.3%,112%
CCOC(=O)c1nn(C2CCCCO2)c2ccc(NC(=O)CN3CCOCC3)cc12 (stereo not given),99.7%,106%,95.7%,100%,101%,108%,106%,106%,98.3%,118%
CCOc1ccc(S(=O)(=O)Nc2ccc3c(c2)N(S(=O)(=O)CC)CCC3)cc1,87.5%,87%,86.8%,69.9%,52.6%,86.1%,68.4%,84.3%,96%,62.6%
CCOC(=O)CC(c1ccccc1)C(C#N)c1ccccc1 (stereo not given),102%,95.4%,108%,96.2%,105%,90.9%,95.9%,99.3%,98.7%,100%
c1ccc(-c2nc(N3CCCNCC3)c3nc(-c4ccccc4)oc3n2)cc1,22.3%,49.9%,93.7%,78.2%,-50.1% (active),42.4%,26.4%,-38.8% (active),67%,-79.2% (active)
CCn1cc(-c2ccnc(NCCNS(=O)(=O)c3ccc(Br)cc3)c2)c(-c2cccc(OC)c2)n1,-96.1% (active),72.9%,85.3%,81.4%,78.4%,51.1%,56.7%,62.4%,71.3%,93.5%
C[C@H]1[C@H](C)CC[C@]2(C(=O)N3CCN(C)CC3)CC[C@]3(C)C(=CC[C@@H]4[C@@]5(C)C/C(=C/c6ccco6)C(=O)C(C)(C)[C@@H]5CC[C@]43C)[C@H]12,32.5% [100 µM],37.4% [100 µM],51.6% [100 µM],35.8% [100 µM],6.22% [100 µM] (active),56.9% [100 µM],4.91% [100 µM] (active),24.8% [100 µM],40.6% [100 µM],40.4% [100 µM]
CCNC(=O)N1CCc2c(Cl)c3c(c(OC)c2[C@@H]1[C@H]1OCc2c1ccc(OC)c2OC)OCCO3,32.6%,60.1%,30.1%,35.3%,9.88% (active),44.5%,11.6%,35.2%,26.9%,-11% (active)
COc1ccc(-c2cc(-c3ccc(Cl)cc3)nc(SCCCCCCC(=O)NO)n2)cc1,8.94% (active),19.7%,39.5%,7.61% (active),14.9%,23.7%,10.4%,13%,27.4%,35.6%
O=C1Nc2ccccc2/C1=C/C(=O)c1ccc(N2CCOCC2)cc1,87.4%,100%,104%,100%,101%,71.9%,35.7%,96%,94.1%,101%
CCN(CC)c1ccc(/C=C/C=C2\NC(=O)NC2=O)cc1,49.8%,69%,63.3%,45.3%,19.7%,31.1%,-36% (active),37.2%,9.14% (active),33.7%
CCOc1ccc(/C=C(\C#N)c2cc3ccccc3[nH]2)cc1,78.6%,90%,87.1%,54.7%,36.2%,87.4%,32.8%,38%,89.5%,49.4%
Cc1ccc(NC(=S)/N=c2/n(-c3ccccc3)nc3n2CCN3C2=NCCN2)cc1,104%,92.3%,103%,92.7%,104%,75.3%,96.7%,106%,53.5%,106%
C[C@@H](NC(=O)[C@@H](CC(=O)N1CCC(N2CCCCC2)CC1)N1C(=O)[C@@H](N2C(=O)OC[C@@H]2c2ccccc2)[C@H]1/C=C/c1cccc(Cl)c1)c1ccccc1,87.8%,89.8%,82.1%,87.6%,13.3%,58.3%,64.2%,63.9%,65%,-54.6% (active)
Cc1ccccc1OC(=O)c1cccc(Cl)c1,108%,108%,114%,145%,109%,101%,95.5%,102%,112%,129%
